# Screening data from PubChem BioAssay.
# Sampled rows, rich in hits. Any-hit rate of the full collection: about 2.8%.
# GLP-1R agonist = activates the human GLP-1 receptor; P43220; HEK293 GLP-1R CRE-luciferase, luminescence, 4-6 h; cells express a hypersensitive GLP-1R form; Potency, µM (highest dose often 45.6 µM), for inactives: at the top dose activation, hits mostly activators; 380,000 tested, 0.007% active; AID 624172; note: potency is the fitted concentration of half-maximal effect; % of control where 0% means no effect
# Target sequence (P43220 whole entry, looked up): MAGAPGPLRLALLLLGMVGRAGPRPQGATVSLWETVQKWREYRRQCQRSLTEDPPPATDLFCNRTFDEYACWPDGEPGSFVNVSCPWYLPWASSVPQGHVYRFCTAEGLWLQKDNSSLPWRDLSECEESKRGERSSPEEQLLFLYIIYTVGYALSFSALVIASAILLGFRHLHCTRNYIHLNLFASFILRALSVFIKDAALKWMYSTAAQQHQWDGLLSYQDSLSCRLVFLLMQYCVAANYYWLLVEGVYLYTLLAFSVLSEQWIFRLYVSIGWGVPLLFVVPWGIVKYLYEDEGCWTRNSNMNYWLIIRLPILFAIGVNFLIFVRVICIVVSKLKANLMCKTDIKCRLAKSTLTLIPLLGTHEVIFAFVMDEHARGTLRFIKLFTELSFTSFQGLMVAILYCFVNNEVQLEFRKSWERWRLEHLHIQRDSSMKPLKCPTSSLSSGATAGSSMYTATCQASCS
# GLP-1R inv ag = inverse agonists of human GLP-1 receptor; HEK293 GLP-1R CRE-luciferase, luminescence, 24 h; GLP-1R form is constitutively active; Potency, µM (titrated, usually from 38.3 µM), inactives show at the highest dose activity change, negative = inhibition, hits mostly inhibitors; 410,000 tested, 1.6% active; note: potency is the fitted concentration of half-maximal effect; % is set by controls: 0 for no effect and ±100 for the full control effect; nearly all actives have a fitted effect of over 55% in size
#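 GLP-1R inverse agonism mode: basal reporter luminescence in engineered HEK293 cells measured after one day of compound exposure at 37 deg C, with a 12 min room-temperature detection step.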
# KCNH2 3.1 inh = blocks the human KCNH2 3.1 channel isoform; U2OS KCNH2 3.1, thallium flux FluxOr; hits give low values; activity change, % (tested at about 1.8 µM); 340,000 tested, 0.95% active;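 active = maximum activity change below -70%; inconclusive = maximum activity change from -70% to -50%; inactive = maximum activity change above -50%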;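 note: thallium influx rate constant from kinetic fluorescence after stimulation buffer; % is set by controls: 0 for no effect and ±100 for the full control effect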
#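 U2OS cells transduced with KCNH2 3.1 mutant virus (1.77 x 10^8 /mL, 4 h), plated overnight at 37 C, loaded 45 min with FluxOr dye plus Red40 quencher. Thallium flux rate constant from kinetic reads after stimulation buffer, normalised to controls.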
# GLS inhibitor = inhibitors of human glutaminase (GLS); O94925; GLS enzymatic activity, qHTS titration; Potency, µM (top dose mostly 45.5 µM), inactives show at the highest dose activity change, negative = inhibition, usual class: inhibitors; 410,000 tested, 0.21% active; AID 624170; note: potency is the fitted concentration of half-maximal effect; % is set by controls: 0 for no effect and ±100 for the full control effect
#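 Glutamate formation by hKGA was monitored fluorometrically using coupled glutamate oxidase, HRP and Amplex Red. Substrate was added as 1 mM L-glutamine solution; incubation was 30 min at RT after an initial read.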
# KCNH2 WT inh = blocks the wildtype human KCNH2 potassium channel; U2OS, BacMam KCNH2, thallium flux FluxOr; hits give low values; AID 720551; 340,000 tested, 0.37% active; activity change, % at 1.84 µM;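 active = maximum activity change below -70%; inconclusive = maximum activity change between -70% and -50%; inactive = maximum activity change above -50%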; note: % is set by controls: 0 for no effect and ±100 for the full control effect
#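 U2OS cells transduced with wild-type KCNH2 virus are loaded with FluxOr dye for 45 min, and thallium flux is measured in kinetic reads before and after stimulation buffer. Rate constants are normalized to DMSO controls.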
# GLP1R cytotox = cytotoxicity counter-screen for GLP-1 receptor inverse agonists. AID 624418. Potency, µM (top dose mostly 38.3 µM), for inactives: at the highest dose activity change, negative = inhibition, usual class: inhibitors. HEK293 cAMP-luciferase reporter cells, luminescence, 24 h. 410,000 tested, 0.13% active;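 note: loss of luciferase light is scored as toxicity; potency is the fitted concentration of half-maximal effect; % is set by controls: 0 for no effect and ±100 for the full control effect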
#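 Cells in DMEM/10% Nu serum/1% pen-strep, 1536-well format. Pre-incubated 12 h, dosed with 23 nL compound, incubated a further 24 h. Luciferase detection, 12 min at room temp, luminescence.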
# Starred values were filed as active, the others as inactive; ? = inconclusive; · = no result given. Unless noted, calls come from the whole dose curve; as a rule, active = well fitted curve in the direction sought with a large enough effect; inconclusive = small, poorly fitted or top-dose-only effect, or another doubt; inactive = no such curve, though single readings can be large; an effect the other way counts as inactive or inconclusive.
SMILES,GLP-1R agonist,GLP-1R inv ag,KCNH2 3.1 inh,GLS inhibitor,KCNH2 WT inh,GLP1R cytotox
Cc1ccc(S(=O)(=O)N2CCN(Cc3csc(C)n3)CC2)cc1,-13.5%,16.6%,0.8,-3.6%,0.1,-5.4%
CCc1cccc(NC(=O)Cn2c(=O)c(C(F)(F)F)nc3ccccc32)c1,·,4.2%,·,7.6%,·,7.8%
CN(C)S(=O)(=O)c1ccc(-c2cn3ccccc3n2)cc1,5.6%,-3.9%,-23.6,-1.6%,2.7,-9.2%
O=S(=O)(O)OCC1OC(OC2(COS(=O)(=O)O)OC(COS(=O)(=O)O)C(OS(=O)(=O)O)C2OS(=O)(=O)O)C(OS(=O)(=O)O)C(OS(=O)(=O)O)C1OS(=O)(=O)O (centres undefined),-2.8%,·,·,-8.9%,·,·
CC1(C)Cc2c(C#N)c(SCCO)nc(N3CCOCC3)c2CO1,14.6%,16.5%,1.4,-4.8%,-4.5,-3.0%
COc1cc(NC(=O)CSCc2cnn(-c3ccccc3)c2-n2cccc2)cc(OC)c1,1.2%,3.16µM*,-7.2,-18.0%,-3.6,-17.0%
COc1cc(CC(=O)OCC(=O)NCCc2ccc(S(N)(=O)=O)cc2)cc(OC)c1OC,3.6%,6.5%,-22.6,-12.5%,-0.9,-7.0%
Cc1cccc(-c2ocnc2C(=O)Nc2ccccc2NC(=O)c2ccccn2)c1,13.6%,0.501µM*,-18.6,0.9%,5.6,?
CCOC(=O)C1CCN(C(=O)c2ccc(N(C)S(C)(=O)=O)cc2)CC1,-5.3%,-0.3%,-19.4,1.8%,-14.4,14.9%
Cc1cc(N2CCN(C(=O)Nc3ccc(F)cc3F)CC2)c2ccccc2n1,-2.3%,?,-8.3,2.0%,-4.0,-7.0%
CCN(CC)CCSc1nnc2c3cc(C)ccc3n(Cc3ccccc3)c2n1,24.2%,12.6µM*,-18.9,?,-19.9,?
Cc1ccc(CNC(=O)C2CC(c3ccccc3C(F)(F)F)=NO2)cc1 (centres undefined),3.3%,-5.4%,-158.3*,8.4%,0.8,5.3%
O=C1Nc2cc(Cl)c(Cl)cc2N(O)N1c1ccc(Cl)c(Cl)c1,-8.2%,4.9%,-106.8*,11.9%,-19.2,-14.7%
Cc1cc(C)cc(N(CC(=O)Nc2cccc(C)n2)S(=O)(=O)c2c(C)noc2C)c1,-2.0%,8.91µM*,-6.0,2.6%,3.8,-5.4%
CCOC(=O)C1(CCc2ccccc2)CCN(Cc2ccc(C(=O)OC)cc2)CC1,6.7%,?,-113.8*,0.7%,-107.8*,-5.0%
COC(=O)C1C(=O)C2=C(CC1C)NC(C)=C(C(=O)OC1CCCCC1)C2c1ccc(N(C)C)cc1 (centres undefined),0.3%,10µM*,-2.6,-2.6%,-7.1,-16.0%
COc1cc2c(cc1OC)/C(=C/c1ccc(Br)cc1)C(=O)OC2,10.7%,11.2µM*,-20.3,13.4%,10.9,12.3%
C=C1CCN([C@@H](CC(C)C)C(=O)NCc2ccc(Cl)cc2)S(=O)(=O)c2ccccc21,12.3%,?,1.5,9.6%,4.7,1.4%
CCOC(=O)Cn1c(COc2ccccc2OC)[n+](C)c2ccccc21,-0.1%,24.8%,-6.1,-7.4%,-5.7,7.9%
Cc1cc(C)cc(OCC(=O)Nc2cccc(S(=O)(=O)NC3=NCCC3)c2)c1,5.6%,?,3.9,0.5%,1.6,-11.0%
Clc1nc(NCCc2ccccc2)c2cn[nH]c2n1,?,109.4%,-7.9,-13.9%,-6.9,3.6%
CC(=O)c1ccc(N2CCc3ccccc3C2)c([N+](=O)[O-])c1,-1.6%,3.16µM*,20.8,1.3%,-4.9,-18.7%
Cc1nn(-c2ccc3nncn3n2)c(C)c1CCC(=O)Nc1ccc(OC(F)(F)F)cc1,·,3.2%,·,5.9%,·,-6.2%
CCOc1ccc(NC(=O)c2c(NC(=O)CNCCN3CCOCC3)sc3c2CCC3)cc1,-1.7%,2.51µM*,-43.4,0.9%,14.3,?
